Sampled rows, rich in hits. Any-hit rate of the full collection: about 2.2%.
GLP1R cytotox: qHTS of GLP-1 Receptor Inverse Agonists: Cytotox Screen; Potency, µM (highest dose often 38.3 µM), inactives show top-dose activity change, negative = inhibition, actives largely listed as inhibitors; HEK293 cAMP-luciferase reporter cells, luminescence, 24 h; AID 624418, 2012; 410,000 compounds, 0.13% hits;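 note: loss of luciferase light is scored as toxicity; potency is the fitted concentration of half-maximal effect; % is set by controls: 0 for no effect and ±100 for the full control effect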
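Luminescence readout: signal drop marks cytotoxicity. Plated cells grew 12 h at 37 °C, 5% CO2, received 23 nL compound for 24 h, then got luciferase reagent, read after 12 min at RT.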
CCT chaperon mod: High-Throughput Screening for Modulators of Cytosolic Chaperonin Activity; purified chaperonin ATPase assay, HTRF ADP detection, 30 min; activity change, % (concentration not given with the values), hits read low; 360,000 compounds, 0.3% hits; in the data active = activity change below about -30%; note: % is set by controls: 0 for no effect and ±100 for the full control effect
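First, chaperonin was dispensed at 40 nM or 20 nM final depending on batch activity. Next, compounds were pinned at 76 uM and ATP added at 10 uM. After 30 min at 37 °C, ADP detection reagents ran 30 min at ambient temperature.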
Mm-Cpn inhibitor: Inhibitors of TCP-1 ring complex (TRiC) of Methanococcus maripaludis (MmCpn): qHTS; Chaperonin Mm-Cpn (Methanococcus maripaludis); purified Mm-Cpn ATPase, ADP Transcreener TR-FRET; Potency, µM (titrated, usually from 76.9 µM), for inactives: at the highest dose activity, negative = inhibition, usual class: inhibitors; 330,000 compounds, 0.031% hits; AID 504842, 2011; note: potency is the fitted concentration of half-maximal effect; % is set by controls: 0 for no effect and ±100 for the full control effect; nearly all actives have a fitted effect of over 80% in size
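Purified archaeal Mm-CPN (25nM final) preincubated 10 min at 37degC with compound, then 10uM ATP for 30 min at 37degC; ADP measured by HTRF Transcreener TR-FRET; buffer 30 mM TRIS pH 7.4, 100mM KCl, 5mM MgCl2, 1mM DTT.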
GLP-1R agonist: qHTS of GLP-1 Receptor Agonists; Potency, µM (doses to about 45.6 µM), for the others: top-dose activation, actives largely listed as activators; 380,000 compounds, 0.007% hits; AID 624172, 2012; Glucagon-like peptide 1 receptor (Homo sapiens), P43220; HEK293 GLP-1R CRE-luciferase, luminescence, 4-6 h; cells express a hypersensitive GLP-1R form; note: potency is the fitted concentration of half-maximal effect; % of control where 0% means no effect
Target sequence (P43220 whole entry, looked up): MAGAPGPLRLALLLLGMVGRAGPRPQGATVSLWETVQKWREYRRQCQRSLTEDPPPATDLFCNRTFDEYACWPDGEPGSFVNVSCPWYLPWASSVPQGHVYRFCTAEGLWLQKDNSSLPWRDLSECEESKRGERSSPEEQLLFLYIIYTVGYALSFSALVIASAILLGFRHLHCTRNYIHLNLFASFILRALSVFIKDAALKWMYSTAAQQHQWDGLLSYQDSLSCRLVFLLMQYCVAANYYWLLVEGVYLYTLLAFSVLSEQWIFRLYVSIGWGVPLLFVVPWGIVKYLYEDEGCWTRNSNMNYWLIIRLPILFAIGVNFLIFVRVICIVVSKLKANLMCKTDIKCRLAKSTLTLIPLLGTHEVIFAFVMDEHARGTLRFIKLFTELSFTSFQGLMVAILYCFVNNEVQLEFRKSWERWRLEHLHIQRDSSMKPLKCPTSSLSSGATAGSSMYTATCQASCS
uPA surface inh: qHTS for Inhibitors of Cell Surface uPA Generation | cell surface uPA generation assay, qHTS | Potency, µM (series often up to 38.3 µM), without a hit: at the highest dose activity change, negative = inhibition, usual class: inhibitors | 330,000 compounds, 0.31% hits | AID 540303, 2011; active = well fitted inhibition curve with a large enough effect; inconclusive = small, poorly fitted or top-dose-only effect; inactive = no such curve, though single readings can be large or run the other way; tested in mouse RAW 264.7 cells; note: potency is the fitted concentration of half-maximal effect; % is set by controls: 0 for no effect and ±100 for the full control effect; nearly all actives have a fitted effect of over 55% in size
GLP-1R inv ag: qHTS of GLP-1 Receptor Inverse Agonists (Inhibition Mode); Potency, µM (titrated, usually from 38.3 µM), for the others: top-dose activity change, negative = inhibition, actives largely listed as inhibitors; HEK293 GLP-1R CRE-luciferase, luminescence, 24 h; GLP-1R form is constitutively active; Glucagon-like peptide 1 receptor (Homo sapiens), P43220; 410,000 compounds, 1.6% hits; AID 624417, 2012; note: potency is the fitted concentration of half-maximal effect; % is set by controls: 0 for no effect and ±100 for the full control effect; nearly all actives have a fitted effect of over 55% in size
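Inverse agonists were sought by their lowering of basal cAMP reporter luciferase output in HEK293 cells stably carrying constitutively active human GLP-1R, after 24 h compound treatment.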
Numbers without * were called inactive; [ ] = another dose, or the depositor's remark. Unless noted, calls come from the whole dose curve; as a rule, active = well fitted curve in the direction sought with a large enough effect; inconclusive = small, poorly fitted or top-dose-only effect, or another doubt; inactive = no such curve, though single readings can be large; an effect the other way counts as inactive or inconclusive.

CCN(CC)CCNC(=O)c1ccc(NC(=O)c2ccc(S(=O)(=O)N3CCCCCC3)cc2)cc1 was read as GLP1R cytotox inconclusive, CCT chaperon mod 1.6, Mm-Cpn inhibitor -2.5%, GLP-1R agonist 6.3%, uPA surface inh -5.9% and GLP-1R inv ag inconclusive.
`COc1ccc(S(=O)(=O)Nc2cc(SCC(=O)O)c(O)c3ccccc23)cc1` gave GLP1R cytotox -13.7%, CCT chaperon mod -0.8, Mm-Cpn inhibitor -26.7%, GLP-1R agonist -0.4%, uPA surface inh 11.2µM* and GLP-1R inv ag inconclusive.
Screening CC(C)CCC1(CCNC(C)c2cccs2)CCOC(C)(C)C1 (centres undefined) returned GLP1R cytotox -0.4%, CCT chaperon mod -1.1, Mm-Cpn inhibitor -29.8%, GLP-1R agonist 6.3%, uPA surface inh -2.8% and GLP-1R inv ag 7.08µM*.
For Cc1cc(Cl)cc(Br)c1OCCCNCC(C)O (centres undefined) the results were GLP1R cytotox -22.8%, CCT chaperon mod 0.7, Mm-Cpn inhibitor 2.6%, GLP-1R agonist 15.0%, uPA surface inh 4.3% and GLP-1R inv ag 3.98µM*.
Screening CCCC(=O)Nc1ccc2c(c1)nc(CN1CCN(C(=O)OCC)CC1)n2CC returned GLP1R cytotox -27.2%, CCT chaperon mod -1.1, Mm-Cpn inhibitor 2.9%, GLP-1R agonist 2.1%, uPA surface inh 3.55µM* and GLP-1R inv ag inconclusive.
`O=C(c1ccc2c(c1)OCCO2)N1CCN(Cc2c(F)cccc2Cl)CC1` gave GLP1R cytotox -4.5%, CCT chaperon mod 0.6, Mm-Cpn inhibitor 0.8%, GLP-1R agonist 2.2%, uPA surface inh 4.6% and GLP-1R inv ag inconclusive.
Screening COc1cccc(NC(=O)Cc2csc(NC(=O)Nc3ccccc3OC)n2)c1 returned GLP1R cytotox inconclusive, CCT chaperon mod 0.3, Mm-Cpn inhibitor 0.9%, GLP-1R agonist -0.9%, uPA surface inh 11.8% and GLP-1R inv ag 10µM*.
`Cc1nn(-c2ccc(N3CCCCC3)nn2)c(C)c1CCC(=O)NCc1ccc(OC(C)C)cc1` gave GLP1R cytotox -5.4% and GLP-1R inv ag 4.2%.
For CC(C)(C)c1cc(NC(=O)c2ccc(OC3CCCC3)cc2)no1 the results were GLP1R cytotox -11.7%, CCT chaperon mod -0.2, Mm-Cpn inhibitor -0.4%, GLP-1R agonist -9.8%, uPA surface inh -5.5% and GLP-1R inv ag inconclusive.
For CC(=O)c1cccc(NC(=O)Nc2sc3nc4n(c(=O)c3c2C)CCC(C)CC4)c1 (centres undefined) the results were GLP1R cytotox -0.8% and GLP-1R inv ag inconclusive.
`COc1ccccc1NC(=O)c1nc(S(=O)(=O)Cc2ccccc2)ncc1Cl` gave GLP1R cytotox 4.5%, CCT chaperon mod -1.0, Mm-Cpn inhibitor 0.3%, GLP-1R agonist -1.3%, uPA surface inh -5.2% and GLP-1R inv ag 4.6%.
For CCN(C(=O)c1ccc(C(C)(C)C)cc1)c1nnc(Cn2nnc3ccccc32)s1 the results were GLP1R cytotox -16.6%, CCT chaperon mod -1.1, Mm-Cpn inhibitor 0.1%, GLP-1R agonist -1.9%, uPA surface inh -8.5% and GLP-1R inv ag 5.01µM*.
`Cc1cccc(NC(=O)c2ccc3nccnc3c2)n1` gave GLP1R cytotox -12.8%, CCT chaperon mod -49.9*, Mm-Cpn inhibitor 1.9%, GLP-1R agonist -6.4%, uPA surface inh -0.7% and GLP-1R inv ag 18.9%.
Screening COc1ccc(S(=O)(=O)N2CCOCC2)cc1C(=O)Nc1ccc(N2CCCCCC2)cc1 returned GLP1R cytotox -21.6%, CCT chaperon mod -1.3, GLP-1R agonist 3.2%, uPA surface inh inconclusive and GLP-1R inv ag 10µM*.
For Cc1occc1-c1nnc(SCC(=O)Nc2ccccc2)n1CCc1ccccc1 the results were GLP1R cytotox -14.4%, CCT chaperon mod -1.6, Mm-Cpn inhibitor 0.1%, GLP-1R agonist 0.9%, uPA surface inh 5.8% and GLP-1R inv ag 11.2µM*.

Assay outcomes as filed in PubChem.
